Screening results: PubChem BioAssay, National Center for Advancing Translational Sciences (NCATS)
Coupling enz: qHTS Assay for Inhibitors of Fructose-1,6-bisphosphate Aldolase from Giardia Lamblia: Coupling assay counterscreen; coupling enzyme system counterscreen, AmpLite Red fluorescence; activity change, negative = inhibition, % at 58.2 µM, hits read low; hit rate 0.67% among 290,000; AID 2472, 2010; in the data active = activity change below about -30%
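Fluorescence at 525 nm excitation and 598 nm emission measured inhibition of the coupled detection system without aldolase. Compounds (at 57.5 uM final) were preincubated 10 min at room temperature with coupling enzyme reagent before a 20 min substrate/AmpLite Red step.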
KDM4E inh: qHTS Assay for Inhibitors of Human Jumonji Domain Containing 2E (JMJD2E); Lysine-specific demethylase 4E (Homo sapiens), B2RXH2; JMJD2E catalytic domain, FDH-coupled NADH fluorescence (FDH is formaldehyde dehydrogenase); Potency, µM (doses to about 57.1 µM), for the others: at the highest dose activity change, negative = inhibition, actives largely listed as inhibitors; hit rate 1.6% among 230,000; AID 2147, 2009; active = well fitted inhibition curve with a large enough effect, not every such curve was filed as active; inconclusive = small, poorly fitted or top-dose-only effect, or another doubt; inactive = no such curve, though single readings can be large or run the other way;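 note: potency is the fitted concentration of half-maximal effect; 0% = wells with enzyme and -100% = buffer wells without enzyme; nearly all actives have a fitted effect of over 50% in size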
Target sequence (B2RXH2 1-337 limits assumed): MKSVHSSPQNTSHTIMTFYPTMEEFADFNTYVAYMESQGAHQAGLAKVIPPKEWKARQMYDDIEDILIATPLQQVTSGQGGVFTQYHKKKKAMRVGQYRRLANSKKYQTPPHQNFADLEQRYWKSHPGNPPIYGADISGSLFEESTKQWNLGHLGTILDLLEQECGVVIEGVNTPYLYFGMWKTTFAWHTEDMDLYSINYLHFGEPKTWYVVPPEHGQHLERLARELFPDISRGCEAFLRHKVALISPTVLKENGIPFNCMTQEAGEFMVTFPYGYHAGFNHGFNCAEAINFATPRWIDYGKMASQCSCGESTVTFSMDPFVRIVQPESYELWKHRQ
Tau fibril FP: qHTS for Inhibitors of Tau Fibril Formation, Fluorescence Polarization; K18 P301L tau heparin fibrillization, Alexa594 FP, 6 h; Potency, µM (series often up to 57.7 µM), inactives show at the top dose activity, negative = inhibition, actives largely listed as inhibitors; hit rate 0.39% among 280,000; AID 1468, 2008; note: potency is the fitted concentration of half-maximal effect; nearly all actives have a fitted effect of over 55% in size
Target sequence (P10636 561-689 P618L limits assumed): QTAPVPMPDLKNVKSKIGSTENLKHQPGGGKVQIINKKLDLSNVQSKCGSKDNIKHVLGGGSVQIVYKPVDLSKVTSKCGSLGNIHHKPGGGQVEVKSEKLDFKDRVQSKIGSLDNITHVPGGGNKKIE
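K18 P301L tau (15 uM unlabeled/0.24 uM Alexa 594-labeled, final) + compound + heparin 20 uM final; 100 mM NaOAc pH 7; 6 hr 37 C; ThT 30 uM final added, 1 hr RT; FP ex 555/em 632 nm.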
Tau ThT inhib: qHTS for Inhibitors of Tau Fibril Formation, Thioflavin T Binding. Potency, µM (series often up to 57.4 µM), for inactives: top-dose activity, negative = inhibition, most hits filed as inhibitors. recombinant tau K18 P301L, heparin-induced fibrillization, ThT fluorescence. Microtubule-associated protein tau (Homo sapiens), P10636. hit rate 2.1% among 270,000; note: potency is the fitted concentration of half-maximal effect; nearly all actives have a fitted effect of over 55% in size
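Heparin-induced fibrillization of the P301L-mutant K18 repeat-domain fragment of human tau was followed by ThT binding in quantitative high-throughput format.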
Tau fluor cs: Counterscreen qHTS for Inhibitors of Tau Fibril Formation, Fluorescence Polarization; tau K18 P301L Alexa594 fluorescence, heparin fibrillization; hit rate 0.93% among 280,000; Potency, µM (highest dose often 57.7 µM), without a hit: at the highest dose activity change, negative = decrease; note: potency is the fitted concentration of half-maximal effect; nearly all actives have a fitted effect of over 55% in size
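Human tau K18 P301L (15 uM unlabeled, 0.24 uM Alexa 594-labeled) in 100 mM sodium acetate pH 7 with 20 uM heparin, 6 hr at 37 C. ThT 30 uM added, 1 hr ambient; Alexa 594 FP and total fluorescence read at 555/632 nm.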
The depositor's hits bear a star; ? = inconclusive; . = no result shown; [ ] = remark or other dose. Shown are actives, neighbours in structure and some others; about 3% of the full set was active somewhere. Unless noted, calls come from the whole dose curve; as a rule, active = well fitted curve in the direction sought with a large enough effect; inconclusive = small, poorly fitted or top-dose-only effect, or another doubt; inactive = no such curve, though single readings can be large; an effect the other way counts as inactive or inconclusive. Unless noted, % is set by controls: 0 for no effect and ±100 for the full control effect.

SMILES	Coupling enz	KDM4E inh	Tau fibril FP	Tau ThT inhib	Tau fluor cs
Cc1nc2c(C)cccc2cc1C(=O)N/N=C/c1ccc(C(=O)O)cc1	6.1	-35.4%	10.1%	-7.5%	5.6%
COc1cccc(NC(=O)Nc2nnc(Cc3ccccc3)s2)c1	1.1	.	.	.	.
CC(=O)N[C@@H](CCCNC(=N)N)C(=O)N[C@H](CC1CCCCC1)C(=O)N[C@@H]1CCC2SC[C@@H](C(=O)N[C@H](CCCNC(=N)N)C(=O)N[C@H](Cc3ccc(Cl)cc3)C(N)=O)N2C1=O (some centres not stated)	0.6	.	.	.	.
CCOC(=O)c1c(C)[nH]c(C=Nc2ccccc2)c1O	-36.1*	?	-6.5%	?	-9.6%
COc1cc(/C=N/Nc2nc3ccccc3o2)cc(OC)c1O	-10.5	?	7.9%	14.1µM*	?
O=C(NNc1cc(N2CCOCC2)nc(N2CCOCC2)n1)c1ccc([N+](=O)[O-])cc1	-54.3*	-2.1%	?	?	-20.7%
CCOC(=O)c1c(C)[nH]c(C=Nc2ccc(OC)cc2)c1O	-5.5	-15.3%	8.2%	?	-25.4%
CCOc1ccccc1NC(=O)Cn1nnc2sc3c(c2c1=O)CCC(C(C)(C)C)C3 (configuration not stated)	.	.	-7.8%	-7.6%	-15.9%
CCCc1cc(=O)[nH]c(Nc2ccc(C)c(O)c2)n1	.	.	-2.2%	-9.5%	?
CCc1cccc(NC(=O)Cn2c(=O)n(Cc3ccccc3)c(=O)c3c2c2cc(OC)ccc2n3C)c1	.	.	-9.3%	10.9%	-3.5%
CCOc1ccc(NC(=O)c2c(NCc3cc(OC)c(OC)cc3OC)sc3c2CCCC3)cc1	.	.	3.6%	?	?
COc1ccccc1N1CCN(C(=O)CCn2cnc3onc(-c4ccc(F)cc4)c3c2=O)CC1	.	.	7.4%	-8.4%	-26.3%
Cc1ccc(-c2cc(N)n(-c3ccccc3)n2)cc1	3.4	1.2%	8.9%	?	-25.3%
CCOc1ccc(NC(=O)c2c(NCc3sccc3C)sc3c2CCCCC3)cc1	.	.	?	14.1µM*	?
O=C([O-])[C@@H]1[O][Sb+]([O][Sb+]2[O][C@H]([C@H](O)CO)[C@H](O)[C@H](C(=O)[O-])[O]2)[O][C@H]([C@H](O)CO)[C@@H]1O	1.1	.	.	.	.
CCN(CC)c1ccc(N=Cc2ccc([N+](=O)[O-])o2)cc1	-38.7*	2.82µM*	11.2µM*	10µM*	?
CCNc1ncc2nc(C)c(=O)n(CCc3ccccc3)c2n1	4.5	.	.	.	.
COc1ccccc1C(=O)NCCSc1c(C)[nH]c2ccccc12	.	.	2.5%	?	15.8µM*[quencher]
Cn1c2ccccc2c(=O)n2c(=O)c3ccccc3cc12	-34.6*	0.1%	-3.0%	-0.7%	-5.1%
COc1cc(Cl)c(NC(=O)CN(C)S(=O)(=O)c2ccc3c(c2)CCCC(=O)N3)c(OC)c1	.	.	-0.2%	-9.3%	-20.6%
O=[N+]([O-])c1cccnc1N1CCC(c2cc(-c3cccc(C(F)(F)F)c3)n[nH]2)CC1	0.5	-1.1%	-9.5%	14.1µM*	?
O=C(Nc1cccc(Cl)c1)c1c(NC(=O)C(F)(F)F)sc2c1CCCC2	.	.	?	10µM*	?
CCOC(=O)C(=Cc1ccc(-n2ccnc2)cc1)C(=O)OCC	0.4	11.2µM*	1.2%	?	7.1%
O=C(Nc1ccc(N2CCCC2)cc1)c1cccc(F)c1	-4.2	-6.8%	?	12.6µM*	?
CN(C)c1ccc(N=Nc2ccccc2C(=O)OCC(=O)N2CCCCCC2)cc1	2.4	3.8%	12.5%	8.91µM*	-21.4%
SMILES	Coupling enz	KDM4E inh	Tau fibril FP	Tau ThT inhib	Tau fluor cs
COc1ccc(OCC(=O)N/N=C/c2ccsc2)cc1	0.2	-6.4%	3.7%	-15.9%	-4.3%
Cc1ccc(NS(=O)(=O)c2ccc3[nH]c4c(c3c2)CCCCCC4)cc1	.	.	?	-11.7%	11.2µM*[quencher]
Cc1ccsc1/C=N/N=C/c1sccc1C	1.7	.	.	.	.
CC(=O)c1c(C)[nH]c(C(=O)Nc2cccc(S(=O)(=O)N(C)c3ccccc3)c2)c1C	0.1	?	28.2µM*	-16.5%	14.1µM*[quencher]
Cc1ccc(N=Cc2ccc(N(C)C)cc2)cc1	-0.5	-6.5%	6.1%	-10.5%	-10.3%
CS(=O)(=O)N(CC(=O)NCC1CCCO1)c1cccc(Cl)c1 (configuration not stated)	-2.0	-21.6%	-2.9%[2.34 µM]	5.01µM*	-52.8%
Cc1nc(S/C(=C/c2ccc(-c3cc(Cl)ccc3C)o2)C(=O)O)n[nH]1	-7.9	5.01µM*	-16.7%	11.2µM*	-29.3%
Cc1nc(N)sc1-c1csc(Nc2ccc(Cl)cn2)n1	-16.1	-20.5%	-4.9%	7.94µM*	14.1µM*[quencher]
Cc1oc(=O)c(NC(=O)c2ccccc2)cc1C(=O)c1ccccc1	-0.6	-7.5%	?	25.1µM*	-13.6%
COc1ccc(NC(=O)Nc2nnc(CC(=O)Nc3ccccc3)s2)cc1	2.8	-3.0%	1.2%	.	-25.8%
COc1ccc(C(=O)Oc2ccc(C3NC(=O)c4c(sc5c4CCN(C)C5)N3)cc2OC)cc1 (configuration not stated)	.	.	?	3.98µM*	-27.4%
CS(=O)(=O)n1nc(-c2ccco2)nc1NCc1ccccc1Cl	.	.	-14.6%	-15.5%	?
CC(C)(C)c1ccc(-c2nc3cc(NC(=O)c4cccc(Br)c4)ccc3o2)cc1	.	.	?	6.4%	-20.8%
CCc1ccc(-n2nc(C)c3c(C(=O)Nc4cccc(C(F)(F)F)c4)cc(C)nc32)cc1	.	.	?	0.1%	-12.8%
COc1cc(/C=N/NC(=O)c2ccccc2)ccc1O	-4.1	?	1.7%	-16.0%	-1.7%
Cc1nn(-c2ccccc2)c(N)c1N=Nc1ccccc1	1.4	3.3%	2.1%	8.91µM*	?
Cc1ccc(Nc2nc(-c3sc(N)nc3C)cs2)cc1	-25.2	.	.	.	.
COc1ccc(S(=O)(=O)NCCc2cn3ccsc3n2)cc1	.	.	2.7%	7.0%	5.1%
COc1cc(/C=N/NC(=O)c2cccc([N+](=O)[O-])c2)ccc1OCc1ccccc1	1.1	?	?	?	11.2µM*[quencher]
O=C1CSC(c2ccc(Cl)cc2)N1C1CCCCC1 (configuration not stated)	3.0	4.2%	2.4%	-3.1%	-5.7%
S=C(Nc1ccc2nsnc2c1)NC1CCCCC1	-66.8*	-6.4%	?	28.2µM*	?
COc1cc(/C=N/NC(=O)c2ccc(CN(C)S(=O)(=O)c3ccc(C)cc3)cc2)ccc1O	4.2	1.3%	5.5%	?	15.8µM*[quencher]
